Measured values as given in PubChem BioAssay AID1159580 (chemical genetic matrix, 2015).
The campaign covered roughly 5,500 compounds. About 2,000 (36%) were called active. About 18% were inconclusive and are not listed. Rule as the data show it: active = normalized growth mostly below about 0.91 (no sharp cut-off); inconclusive = no clear call, values can overlap the other calls; inactive = mostly above about 0.92. Some of the results follow.

Assay: chemical genetic growth profiling, strain panel (AID 1159580);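 also: tested at 20 µM; growth read once vehicle control cultures reached saturation at 30 °C; 1 = growth at the plate median or of vehicle wells; lower values mean less growth of the strain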
Details: S. cerevisiae deletion strains, growth OD

Measured: normalized growth

COc1cc(C(=O)O[C@H]2CC[C@@]3(C)[C@@H]4CC[C@H]5[C@]6(O)C[C@H](O)[C@@]7(O)[C@@H](CN8C[C@@H](C)CC[C@H]8[C@@]7(C)O)[C@]6(O)C[C@@]53O[C@]24O)cc(OC)c1OC
inactive: locus YAL021C, strain ccr4, hits give low values 1 | locus YAL026C, strain drs2, hits give low values 1.02 | locus YAL030W, strain snc1, hits give low values 0.996 | locus YBL061C, strain skt5, hits give low values 0.994 | locus YBR009C, strain hhf1, hits give low values 1.01 | locus YBR021W, strain FUR4, hits give low values 1.01 | locus YBR023C, strain chs3, hits give low values 0.996 | locus YBR171W, strain sec66, hits give low values 1.02 | locus YBR229C, strain ROT2, hits give low values 0.955 | locus YBR231C, strain swc5, hits give low values 0.994 | locus YBR279W, strain paf1, hits give low values 1.01 | locus YCL011C, strain gbp2, hits give low values 0.997 | locus YCL016C, strain dcc1, hits give low values 1 | locus YCL029C, strain bik1, hits give low values 0.98 | locus YCL061C, strain MRC1, hits give low values 1 | locus YCL069W, strain vba3, hits give low values 1 | locus YCR088W, strain abp1, hits give low values 1.01 | locus YDL005C, strain med2, hits give low values 0.973 | locus YDL035C, strain GPR1, hits give low values 1 | locus YDL040C, strain nat1, hits give low values 1 | locus YDL074C, strain BRE1, hits give low values 1.03 | locus YDL101C, strain DUN1, hits give low values 0.989 | locus YDL134C, strain PPH21, hits give low values 0.979 | locus YDL185W, strain tfp1, hits give low values 0.978 | locus YDL192W, strain arf1, hits give low values 1.01 | locus YDR001C, strain nth1, hits give low values 1.01 | locus YDR069C, strain doa4, hits give low values 0.998 | locus YDR101C, strain arx1, hits give low values 1.03 | locus YDR137W, strain rgp1, hits give low values 0.965 | locus YDR159W, strain sac3, hits give low values 0.972 | locus YDR162C, strain NBP2, hits give low values 0.985 | locus YDR195W, strain ref2 0.967 | locus YDR297W, strain sur2, hits give low values 1.01 | locus YDR318W, strain mcm21, hits give low values 0.972 | locus YDR334W, strain swr1, hits give low values 1.01 | locus YDR335W, strain msn5, hits give low values 1.01 | locus YDR388W, hits give low values 0.993 | locus YDR392W, strain spt3, hits give low values 0.996 | locus YDR502C, strain sam2, hits give low values 1 | locus YEL003W, strain gim4, hits give low values 1 | locus YEL037C, strain rad23, hits give low values 1.03 | locus YEL061C, strain CIN8 (second series), hits give low values 1.02 | locus YEL061C, strain CIN8, hits give low values 0.993 | locus YER015W, strain faa2, hits give low values 0.998 | locus YER016W, strain bim1, hits give low values 0.995 | locus YER110C, hits give low values 0.975 | locus YER111C, strain swi4, hits give low values 1 | locus YER155C, strain BEM2 (second series), hits give low values 1 | locus YER155C, strain BEM2, hits give low values 0.99 | locus YER167W, strain BCK2, hits give low values 0.993 | locus YFR010W, strain ubp6, hits give low values 1.02 | locus YGL078C, strain dbp3, hits give low values 0.999 | locus YGL086W, strain mad1, hits give low values 1.05 | locus YGL167C, strain pmr1, hits give low values 0.999 | locus YGL173C, strain kem1, hits give low values 1 | locus YGL227W, strain vid30, hits give low values 1.01 | locus YGL240W, strain doc1, hits give low values 0.978 | locus YGL248W, strain PDE1, hits give low values 0.998 | locus YGL253W, strain hxk2, hits give low values 1 | locus YGR078C, strain PAC10, hits give low values 0.99 | locus YGR135W, strain pre9, hits give low values 0.99 | locus YGR229C, strain SMI1, hits give low values 1.02 | locus YGR252W, strain gcn5, hits give low values 0.957 | locus YHR013C, strain ard1, hits give low values 0.962 | locus YHR027C, strain rpn1, hits give low values 1.01 | locus YHR030C, strain SLT2, hits give low values 1 | locus YHR079C, strain IRE1 (second series), hits give low values 0.992 | locus YHR094C, strain hxt1, hits give low values 0.971 | locus YHR129C, strain ARP1, hits give low values 0.985 | locus YHR142W, strain chs7, hits give low values 1.02 | locus YHR200W, strain rpn10, hits give low values 0.987 | locus YIL066C, strain RNR3, hits give low values 0.983 | locus YIL073C, strain SPO22, hits give low values 1.02 | locus YIL125W, strain kgd1, hits give low values 1 | locus YIR030C, strain dcg1, hits give low values 0.993 | locus YJL092W, strain hpr5, hits give low values 1.02 | locus YJL095W, strain BCK1 (second series), hits give low values 0.993 | locus YJL095W, strain BCK1, hits give low values 0.998 | locus YJL115W, strain asf1, hits give low values 1 | locus YJL129C, strain trk1, hits give low values 1.01 | locus YJL134W, strain LCB3, hits give low values 0.985 | locus YJL154C, strain vps35, hits give low values 1.01 | locus YJL164C, strain tpk1, hits give low values 0.999 | locus YJL166W, strain qcr8, hits give low values 1.01 | locus YJL168C, strain set2, hits give low values 0.996 | locus YJL187C, strain SWE1 (second series), hits give low values 1.01 | locus YJL187C, strain SWE1, hits give low values 1.01 | locus YJR043C, strain POL32, hits give low values 0.993 | locus YKL009W, strain mrt4, hits give low values 0.981 | locus YKL068W, hits give low values 0.988 | locus YKL085W, strain MDH1 (second series), hits give low values 1 | locus YKL085W, strain MDH1, hits give low values 1 | locus YKL160W, strain elf1, hits give low values 1 | locus YKR001C, strain vps1, hits give low values 1.06 | locus YKR026C, strain gcn3, hits give low values 1.01 | locus YKR091W, strain srl3, hits give low values 1 | locus YLL001W, strain dnm1, hits give low values 1.01 | locus YLL026W, hits give low values 0.989 | locus YLL041C, strain sdh2, hits give low values 1.01 | locus YLR027C, strain aat2, hits give low values 0.977 | locus YLR039C, strain RIC1, hits give low values 0.972 | locus YLR058C, strain SHM2, hits give low values 0.978 | locus YLR102C, strain apc9, hits give low values 0.985 | locus YLR221C, strain rsa3, hits give low values 1 | locus YLR258W, strain gsy2, hits give low values 0.98 | locus YLR262C, strain YPT6 (second series), hits give low values 0.954 | locus YLR262C, strain YPT6, hits give low values 0.975 | locus YLR268W, strain sec22, hits give low values 1.04 | locus YLR320W, strain mms22, hits give low values 0.986 | locus YLR330W, strain CHS5, hits give low values 1 | locus YLR342W, strain FKS1 (second series), hits give low values 1.03 | locus YLR342W, strain FKS1, hits give low values 0.986 | locus YLR357W, strain rsc2, hits give low values 0.974 | locus YLR370C, strain arc18, hits give low values 0.985 | locus YLR371W, strain rom2, hits give low values 0.991 | locus YLR384C, strain iki3, hits give low values 0.974 | locus YLR418C, strain cdc73, hits give low values 0.977 | locus YML016C, strain PPZ1, hits give low values 0.998 | locus YML032C, strain rad52, hits give low values 0.96 | locus YML120C, strain ndi1, hits give low values 1 | locus YML124C, strain tub3, hits give low values 0.985 | locus YMR058W, strain fet3, hits give low values 1 | locus YMR078C, strain ctf18, hits give low values 0.99 | locus YMR125W, strain sto1, hits give low values 1.02 | locus YMR129W, hits give low values 1 | locus YMR205C, strain PFK2, hits give low values 1 | locus YMR223W, strain ubp8, hits give low values 0.964 | locus YMR231W, strain pep5, hits give low values 0.999 | locus YMR307W, strain GAS1, hits give low values 1.07 | locus YNL067W, strain RPL9B, hits give low values 0.997 | locus YNL071W, strain lat1, hits give low values 1 | locus YNL153C, strain GIM3, hits give low values 1.01 | locus YNL209W, strain ssb2, hits give low values 0.997 | locus YNL233W, strain BNI4, hits give low values 1.01 | locus YNL248C, strain rpa49, hits give low values 1.01 | locus YNL250W, strain rad50, hits give low values 0.977 | locus YNL271C, strain bni1, hits give low values 0.993 | locus YNL298W, strain CLA4, hits give low values 0.971 | locus YNL307C, strain MCK1, hits give low values 0.986 | locus YNL322C, strain KRE1 (second series), hits give low values 0.989 | locus YNL322C, strain KRE1, hits give low values 0.996 | locus YNR049C, strain mso1, hits give low values 0.987 | locus YNR052C, strain pop2, hits give low values 0.996 | locus YOL012C, strain htz1 1.37 | locus YOL147C, strain pex11, hits give low values 0.985 | locus YOR001W, strain rrp6, hits give low values 0.988 | locus YOR061W, strain CKA2, hits give low values 0.962 | locus YOR069W, strain VPS5, hits give low values 0.996 | locus YOR070C, strain gyp1, hits give low values 1.01 | locus YOR080W, strain dia2, hits give low values 1.01 | locus YOR083W, strain WHI5, hits give low values 1 | locus YOR106W, strain vam3, hits give low values 0.999 | locus YOR136W, strain idh2, hits give low values 0.985 | locus YOR144C, strain elg1, hits give low values 0.98 | locus YOR184W, strain ser1, hits give low values 0.976 | locus YOR265W, strain rbl2, hits give low values 0.983 | locus YOR270C, strain vph1, hits give low values 1.11 | locus YOR290C, strain snf2, hits give low values 1.02 | locus YOR316C, strain cot1, hits give low values 0.976 | locus YPL051W, strain arl3, hits give low values 0.998 | locus YPL055C, strain LGE1, hits give low values 1.01 | locus YPL078C, strain atp4, hits give low values 0.998 | locus YPL106C, strain sse1, hits give low values 0.968 | locus YPL240C, strain hsp82, hits give low values 0.992 | locus YPR119W, strain clb2, hits give low values 0.979 | locus YPR141C, strain kar3, hits give low values 0.981 | locus YPR163C, strain tif3, hits give low values 1.01 | locus YPR167C, strain met16, hits give low values 0.978 | strain wtn01, hits give low values 1.04
